Assay results reported in PubChem BioAssay AID1851 (National Center for Advancing Translational Sciences (NCATS), 2009).
Where “and” joins values, the source holds several entries; their conditions need not be identical. Equal entries are not always repeated. Among all 16,000 compounds or so, about 4,000 (25%) were called active. Roughly 26% stayed inconclusive and do not appear here. The list is a sample of the results. Unmarked numbers belong to inactive results. Calls come from the whole dose curve; as a rule, active = well fitted curve in the direction sought with a large enough effect; inconclusive = small, poorly fitted or top-dose-only effect, or effect the other way; inactive = no such curve, though single readings can be large or run the other way.

The compounds below were run against Cytochrome P450 2C9 (Homo sapiens) (UniProt P11712) (assay: Cytochrome panel assay with activity outcomes). Conditions: recombinant CYP, pro-luciferin dealkylation, luminescence, p450-cyp2c9; series mostly up to 57.1 µM; activity, negative = inhibition: at the top concentration.
% is set by controls: 0 for no effect and ±100 for the full control effect.

Cytochrome P450 2C9 (Homo sapiens), sequence (P11712 whole entry, looked up): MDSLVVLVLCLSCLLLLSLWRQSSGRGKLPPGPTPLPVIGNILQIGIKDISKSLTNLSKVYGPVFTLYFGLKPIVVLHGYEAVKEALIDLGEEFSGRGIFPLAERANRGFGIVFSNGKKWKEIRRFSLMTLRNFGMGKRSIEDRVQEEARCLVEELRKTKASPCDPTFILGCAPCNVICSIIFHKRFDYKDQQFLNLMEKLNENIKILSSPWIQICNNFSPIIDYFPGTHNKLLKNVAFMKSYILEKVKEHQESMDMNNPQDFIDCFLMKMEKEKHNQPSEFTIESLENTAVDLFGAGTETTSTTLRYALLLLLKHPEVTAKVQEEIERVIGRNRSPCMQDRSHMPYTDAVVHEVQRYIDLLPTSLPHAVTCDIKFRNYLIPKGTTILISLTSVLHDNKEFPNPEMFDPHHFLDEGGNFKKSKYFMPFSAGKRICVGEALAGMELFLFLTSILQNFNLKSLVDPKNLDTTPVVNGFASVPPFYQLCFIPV

Compound	activity, negative = inhibition	AC50
COc1cc(C2C(C(=O)OCCC#N)=C(C)NC3=C2S(=O)(=O)c2ccccc23)cc(OC)c1OC (stereo not given)	–	7.08 µM (active)
O=C(Nc1ccc2c(c1)OCCO2)c1cccc2nc3ccccc3nc12	–	12.6 µM (active)
CC1(C)CC(=O)C/C(=N/NC(=O)CCCOc2ccc(Cl)cc2Cl)C1	17.7%	–
C=CC[C@@H]1C=C[C@H](O/N=C2\c3cc(OC)ccc3O[C@H](c3cccc(OC)c3)[C@H]2O)[C@H](CO)O1	–	0.398 µM (active)
CCOc1c(Cl)cc(C(=O)Nc2ccccc2-c2ccccc2)cc1Cl	–	2.82 µM (active)
Cc1cnc(CNc2ncncc2-c2ccccc2CN(C)C)cn1	20.8% [at 2.29 µM]	–
CCN1C(=O)[C@H]2[C@H]3[C@H](O)[C@H](O)C/C(=N/OC[C@@H](O)COCc4ccco4)[C@@H]3CC[C@@H]2C1=O	21.5% [at 11.4 µM] and 18.6% [at 11.4 µM]	–
C[C@H](O/N=C1/[C@H]2O[C@@H]2[C@@H](O)[C@H]2[C@H]1CCn1c(=O)n(-c3ccccc3)c(=O)n12)c1cn([C@H]2COC[C@H]2O)nn1	0.305% [at 11.4 µM]	–
O=C(O)c1ccc(S(=O)(=O)N=Nc2c(O)[nH]c3ccccc23)cc1	3.79% [at 11.4 µM]	–
COc1ccc(N(CC(=O)NCc2cccc(OC)c2)S(=O)(=O)c2c(C)noc2C)cc1	–	7.94 µM (active)
C=CC(=O)NC(NC(=O)C=C)c1ccc(Br)cc1	18.3%	–
Cc1ccc(-n2c(-c3cc(C)n(C)n3)n[nH]c2=S)cc1	5.76%	–
COc1ccc(NC(=O)c2cc(S(=O)(=O)N3CCS(=O)(=O)CC3)ccc2Cl)cc1	-7.18%	–
CCN(CC)CCNC(=O)c1cc(Cl)c(N)cc1OC	–	inactive
C[N+](C)(C)CC(=O)O	6.18%	–
CCOC(=O)CSc1nnc(CSc2nc3sc4c(c3c(=O)[nH]2)CCCC4)n1-c1ccccc1	–	5.01 µM (active)
Cc1cnc(CNc2ccnc(-c3ccc(N(C)C)cc3)n2)cn1	1.73% [at 2.29 µM]	–
O=C(N/N=C1/C[C@@H](O)[C@@H](O)[C@@H]2[C@H]3C(=O)N(c4ccc(F)cc4F)C(=O)[C@@H]3CC[C@@H]12)OCc1ccccc1	-1.14% [at 11.4 µM]	–
O=[N+]([O-])c1ccc(C2CCCC/C2=N\OCc2cccc(F)c2)c([N+](=O)[O-])c1 (stereo not given)	–	7.94 µM (active)
Cc1cccc(NS(=O)(=O)c2c(C)n[nH]c2C)c1	–	17.8 µM (active)
COc1ccc(-c2nc3cnc(N4CCN(C)CC4)nc3n(Cc3cccs3)c2=O)cc1	10.4%	–
C[C@H](N)CCCC(C)(C)O	-15.2% [at 25.6 µM]	–
C/C(CCN1CCCCc2nc(C)c(C)cc21)=N\O[C@@H](C)c1cc(-c2c(C)cc(C)cc2C)no1	–	2.51 µM (active)
O=C(c1cc(C(F)(F)F)cc(C(F)(F)F)c1)N1CCC2(CCCN(Cc3nccs3)C2)CC1	–	inactive
Cc1cc(Br)ccc1NC(=O)CCSc1ccccc1	–	8.91 µM (active)
